Compound activity (PubChem)
M4 antag – antagonists of human muscarinic M4 receptor (CHRM4). P08173. CHO-hM4 cells, ACh EC80, Fluo-8 calcium fluorescence. inhibition, % at 3 µM. hit rate 0.73% among 360,000;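 active means inhibition above its plate's cutoff, the mean inhibition of sample wells plus 3 SD, cut at about 27% in these data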
Target sequence (P08173 whole entry, looked up): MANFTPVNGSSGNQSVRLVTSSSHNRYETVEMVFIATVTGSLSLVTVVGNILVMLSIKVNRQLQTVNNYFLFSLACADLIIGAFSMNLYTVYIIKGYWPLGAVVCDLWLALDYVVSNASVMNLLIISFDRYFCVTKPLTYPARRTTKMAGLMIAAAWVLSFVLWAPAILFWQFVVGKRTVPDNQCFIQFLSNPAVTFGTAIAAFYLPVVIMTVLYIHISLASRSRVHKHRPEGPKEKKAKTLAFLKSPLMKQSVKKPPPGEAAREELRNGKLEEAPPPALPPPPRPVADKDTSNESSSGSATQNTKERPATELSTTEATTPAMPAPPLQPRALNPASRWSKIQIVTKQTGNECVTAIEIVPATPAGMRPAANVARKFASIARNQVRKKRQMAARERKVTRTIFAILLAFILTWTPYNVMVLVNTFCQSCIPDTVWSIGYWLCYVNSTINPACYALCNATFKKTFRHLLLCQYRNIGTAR
CHRM4 agonist – agonists of human muscarinic M4 receptor (CHRM4) | CHO-K1 hM4/Gqi5, Fluo-8 calcium fluorescence; vehicle 0%, full acetylcholine response 100% | activation, % at 3 µM | P08173 | hit rate 0.14% among 360,000;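 active means activation above the run mean over all test wells plus 3 SD, cut at about 32% in these data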;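 further: peak over basal fluorescence ratio per well then scaled between controls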
M1 PAM parental – M1 PAM counterscreen hit in parental CHO-K1 cells. ATP EC20, Fluo-8 calcium fluorescence; 0% at ATP EC20, 100% at ATP max. activation, % at 3 µM. hit rate 0.02% among 360,000;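 active means activation above the run cutoff, the mean activation of all test compounds plus 3 SD, cut at about 40% in these data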;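 further: peak over basal fluorescence ratio in a 140 s read after ATP addition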
M1 ag parental – nonselective activator or artifact in parental CHO-K1 cells; Fluo-8 calcium fluorescence; scaled to maximal ATP response, vehicle zero; activation, % at 3 µM; hit rate 0.48% among 360,000; AID 602248; in the data active means activation above about 15%;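 further: untransfected CHO-K1 host cells lacking M1 receptor as counterscreen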
M4 PAM – positive allosteric modulators of human muscarinic M4 receptor; activation, % at 3 µM; CHO-K1 hM4/Gqi5, Fluo-8 calcium fluorescence, ACh EC20; 0% = ACh EC20, 100% = maximal ACh; hit rate 0.4% among 360,000;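 active means activation above its plate's cutoff, the mean activation of sample wells plus 3 SD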
CHO-K1 Ca antag – nonselective inhibitor or artifact in parental CHO-K1 cells. ATP-induced calcium, Fluo-8 fluorescence. inhibition, % at 3 µM. hit rate 0.6% among 360,000;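 active means inhibition above a per-plate cutoff, the plate's mean sample inhibition plus 3 SD, cut at about 24% in these data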
A number is an active result; - = inactive. Rows were chosen to be rich in hits. Some 2% of all compounds tested hit in one or more screens of this group.

SMILES | M4 antag | CHRM4 agonist | M1 PAM parental | M1 ag parental | M4 PAM | CHO-K1 Ca antag
COc1cc(OC)c(/C=N/NC(=O)Cn2nc([N+](=O)[O-])cc2C)c(OC)c1 | - | - | - | - | 12 | -
Cc1ccc(C(c2sc3nc(C)nn3c2O)N2CCN(CCO)CC2)cc1 (stereo not drawn) | - | - | - | - | - | -
CC(NC(=O)c1ccncc1)C(c1cccs1)N1CCOCC1 (stereo not drawn) | - | - | - | - | - | -
Cc1occc1C(=O)N=Nc1c(O)n(C)c2ccccc12 | - | - | - | - | 29 | -
NC(=O)c1cccnc1Oc1ccccc1 | - | - | - | - | - | -
CCOC(=O)c1cnc2cc3c(cn2c1=O)CCCC3 | - | - | - | - | - | -
COc1ccc(NC(=O)CCSCCC(=O)Nc2ccc(OC)cc2OC)c(OC)c1 | - | - | - | - | - | -
O=C(CN1CCCC1)N1c2ccccc2Sc2ccc(Cl)cc21 | 94 | - | - | - | - | -
Cc1ccc(CN2CCN(CCCn3cnc4c(OCc5ccccc5)ncnc43)CC2)cc1 | 33 | - | - | - | - | -
CC(C)NC(=O)NC(=O)CSc1ccc(S(=O)(=O)N2CCOCC2)cn1 | - | - | - | - | 21.1 | -
Cc1cc(C(=O)O)ccc1-c1ccc(/C=C2\SC(=O)N(CC(=O)Nc3ccc4c(c3)OCO4)C2=O)o1 | - | - | - | - | - | 27
COc1ccc(-n2c(C)cc(C(=O)COC(=O)Cn3cnc4ccccc43)c2C)cc1 | - | - | - | - | - | 33.2
O=C(c1ccccc1)c1ccc(-n2cnnc2)c([N+](=O)[O-])c1 | - | - | - | 22 | - | -
COc1ccc(CCN2C(=O)C(Oc3ccccc3C)C2c2ccc3c(c2)OCO3)cc1OC (stereo not drawn) | 28.7 | - | - | - | - | -
CCn1cc(C(=O)NCCCN2CCCC(C)C2)c(=O)c2cc(S(=O)(=O)N3CCc4ccccc4C3)ccc21 (stereo not drawn) | - | - | - | - | - | -
COc1ccccc1OCCn1cc(C(=O)c2ccco2)c2ccccc21 | - | - | - | 20 | - | -
O=C1c2ccccc2C(Nc2ccc(Cl)cn2)N1c1ccccn1 (stereo not drawn) | - | - | - | - | 18 | -
Cn1c(Oc2ccc(Cl)cc2)c(C=O)c2ccccc21 | - | - | - | - | - | 27
CCN(CC)CCC/C(=N\O)C(O)(c1ccccc1)c1ccccc1 | 79.5 | - | - | - | - | -
Cn1c(=O)c2[nH]c(-c3cccnc3)nc2n(C)c1=O | - | - | - | - | 31.4 | -
COc1ccc(CN2C(=O)C(CC(=O)NC3CCCC3)CC(C(=O)N3CCOCC3)=C2C)cc1 (stereo not drawn) | - | - | - | - | - | 23.8
Cc1ccn2cc(CNS(=O)(=O)c3ccc4ccccc4c3)nc2c1 | 99 | - | - | - | - | -
COc1ccc([C@@H]2CC=C(C(=O)O)[C@H](c3ccc(C)cc3)N2S(=O)(=O)c2ccccc2C)cc1 | - | - | - | - | - | -
COc1ccc(CN2C(=O)COc3ccccc32)cc1 | - | - | - | - | - | -
O=C(c1cc(COc2ccc3ncccc3c2)on1)N1CCCC(O)C1 (stereo not drawn) | - | - | - | - | - | -
SMILES | M4 antag | CHRM4 agonist | M1 PAM parental | M1 ag parental | M4 PAM | CHO-K1 Ca antag
COc1ccc(S(=O)(=O)N2CCOCC2)cc1NC(=O)c1ccc2c(c1)OCO2 | - | - | - | - | - | -
COc1ccccc1-n1c(C)nc2cc(C(=O)NCCN3CCOCC3)ccc21 | - | - | - | - | - | -
COc1ccc(Nc2c(CC(C)C)nc3nc(C)cc(C)n23)cc1 | - | - | - | - | - | -
COC(=O)C1C(=O)C=C(N2CCOCC2)CC1(C)C (stereo not drawn) | - | - | - | - | - | -
CCOc1ccc(CN2CCC(Cc3ccccc3)CC2)cc1 | 26 | - | - | - | - | -
O=C(NC(NNc1ccc([N+](=O)[O-])cc1)(C(F)(F)F)C(F)(F)F)c1ccccc1Cl | - | - | - | - | - | -
O=C(NCc1ccc(F)cc1)Nc1cccc(Cl)c1 | - | - | - | - | - | 30.5
CC(C)n1nc(C(=O)NNC(=O)c2ccncc2)c2ccccc2c1=O | - | - | - | - | 23.1 | -
COc1ccccc1CNS(=O)(=O)c1ccc2c(c1)oc(=O)n2C | - | - | - | - | - | -
